We go through 23 compounds from PubChem BioAssay (NCATS).

The nature of assay [1]: Quantitative High-Throughput drug screen in 47 multiple myeloma cell lines against the NCATS MIPE library collection: KMS12PE_JCRB cell viability assay (AID 1918972). For viability: series mostly up to about 46 µM. Note: nearly all actives have a fitted effect of over 30% in size. Note: potency is the fitted concentration of half-maximal effect. In a few lines: (§1)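 Viability readout: CellTiter-Glo luminescence following 5 min room-temperature incubation with reagent. Prior exposure: 48 h, 37C, humidified 5% CO2, 500 cells per well.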
Assay [2] is described as follows: Quantitative High-Throughput drug screen in 47 multiple myeloma cell lines against the NCATS MIPE library collection: KMS26_JCRB cell viability assay (AID 1918975). Note: nearly all actives have a fitted effect of over 45% in size. Note: potency is the fitted concentration of half-maximal effect. In a few lines:
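Myeloma cells (500 per well) were exposed to MIPE 4.0 compounds by pin transfer and incubated 48 hours at 37C, 5% CO2. Viability was read as ATP by CellTiter-Glo luminescence, normalised to DMSO (100%) and media-only (0%) wells.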

Assay [3] can be described thus: Quantitative High-Throughput drug screen in 47 multiple myeloma cell lines against the NCATS MIPE library collection: MOLP8_DSMZ cell viability assay (AID 1918977). Note: nearly all actives have a fitted effect of over 45% in size. Put shortly: (§2)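 Cells were exposed to library compounds for 48 hours, after which ATP was measured by CellTiter-Glo. Signal was taken as median relative luminescence units.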
The nature of assay [4]: Quantitative High-Throughput drug screen in 47 multiple myeloma cell lines against the NCATS MIPE library collection: NCIH929_DSMZ cell viability assay (AID 1918978). Note: nearly all actives have a fitted effect of over 35% in size. Note: potency is the fitted concentration of half-maximal effect. Put shortly: as §2
Assay [5] can be described thus: Quantitative High-Throughput drug screen in 47 multiple myeloma cell lines against the NCATS MIPE library collection: OCIMY1_PLB cell viability assay (AID 1918979). For viability: series mostly up to about 46 µM. Note: nearly all actives have a fitted effect of over 35% in size. Note: potency is the fitted concentration of half-maximal effect. Put shortly:
as §2

Assay [6] can be described thus: Quantitative High-Throughput drug screen in 47 multiple myeloma cell lines against the NCATS MIPE library collection: MM1R_ATCC cell viability assay (AID 1918981). Note: nearly all actives have a fitted effect of over 35% in size. Note: potency is the fitted concentration of half-maximal effect. In a few lines: as §2
The nature of assay [7]: Quantitative High-Throughput drug screen in 47 multiple myeloma cell lines against the NCATS MIPE library collection: KMS20_JCRB cell viability assay (AID 1918973). Note: nearly all actives have a fitted effect of over 45% in size. Note: potency is the fitted concentration of half-maximal effect. Put shortly:
as §1

Assay [8] in a line: Quantitative High-Throughput drug screen in 47 multiple myeloma cell lines against the NCATS MIPE library collection: MM1S_ATCC cell viability assay (AID 1918980). Note: nearly all actives have a fitted effect of over 45% in size. Note: potency is the fitted concentration of half-maximal effect. Put shortly:
as §2

Assay [9] can be described thus: Quantitative High-Throughput drug screen in 47 multiple myeloma cell lines against the NCATS MIPE library collection: MMM1_PLB cell viability assay (AID 1918976). Note: potency is the fitted concentration of half-maximal effect; nearly all actives have a fitted effect of over 35% in size. Put shortly:
as §2

Records with an inconclusive call do not appear. Active and inactive are the calls of the source. Calls come from the whole dose curve; as a rule, active = well fitted curve in the direction sought with a large enough effect; inconclusive = small, poorly fitted or top-dose-only effect, or another doubt; inactive = no such curve, though single readings can be large; an effect the other way counts as inactive or inconclusive.

Consider `CCN(CC)CCCC(C)Nc1ccnc2cc(Cl)ccc12` (stereo not drawn), for which, in assay [1], the Potency was 1.66 µM (active). Further, the Potency result in [2], in assay [3], in assay [4], in [5] and in assay [6] was “inactive” each time.

In the case of `O=NN(CCCl)C(=O)NCCCl`, the Potency result in [1], in [3], in assay [4] and in [6] was “inactive” throughout.

On to `COc1ccc(-c2ccc3c(N4CCOCC4)nc(N4C[C@@H](C)O[C@@H](C)C4)nc3n2)cc1CO`, for which the Potency in assay [1] was 2.35 µM (active); in assay [7], 0.235 µM (active); in [4], 0.187 µM (active); in assay [5], 4.69 µM (active); in [8], 0.469 µM (active); in assay [6], 0.833 µM (active).

On to `COc1ccccc1-c1cccc(-c2c(O)c3cc(C#N)c(Cl)cc3[nH]c2=O)c1`, for which the Potency in assay [1] is 48.1 µM (active). The Potency entry in assay [7], in assay [5], in assay [8] and in assay [6] was “inactive” throughout.

As to `Cc1ccccc1C(OCCN(C)C)c1ccccc1` (stereo not drawn), the Potency entry in [1], in [3], in assay [4], in assay [5], in [8] and in [6] was “inactive” in each case.

Turning to `Cn1cnc2c(F)c(Nc3ccc(Br)cc3Cl)c(C(=O)NOCCO)cc21`, the Potency in assay [1] was 3.32 µM (active); in [7], 0.0935 µM (active); in assay [4] it was 0.105 µM (active); in assay [8], 7.43 µM (active); in [6], 18.7 µM (active). For the same compound, the Potency entry in assay [5] is “inactive”.

For `COc1ccc(-c2ccc3c(N4CCOC[C@H]4C)nc(N4CCOC[C@H]4C)nc3n2)cc1CO`, the Potency in [1] was 0.059 µM (active); in [7], 0.0093 µM (active); in assay [8], 0.0526 µM (active); in assay [6] it was 0.0743 µM (active).

Consider `Nc1cccc(S(=O)(=O)N2CCCN(S(=O)(=O)c3ccc4c(c3)OCCO4)CC2)c1`, for which the Potency entry in [1], in assay [2] and in [4] was “inactive” throughout. Also, the Potency in [8] was 14.8 µM (active); in [6], 11.8 µM (active).

`CN(C)c1ccc(C2Nc3ccc4ccccc4c3C3=C2C(=O)CC(C)(C)C3)cc1Br` (stereo not drawn): the Potency in assay [1] was 5.9 µM (active); in assay [2], 16.6 µM (active); in assay [9], 14.8 µM (active). For the same compound, the Potency entry in [5] and in assay [8] was “inactive” throughout.

As for `CCCC(CCC)C(=O)O`, the Potency result in assay [1], in assay [3], in assay [4], in assay [5] and in [6] was “inactive” each time.

As to `CC(C)(C)OC(=O)CN(Cc1ccc(Cl)cc1)Cc1ccc([N+](=O)[O-])s1`, the Potency entry in assay [1], in assay [7], in [4], in assay [5] and in [6] was “inactive” each time.

For the compound `CCn1c(-c2nonc2N)nc2cnc(Oc3cccc(NC(=O)c4ccc(OCCN5CCOCC5)cc4)c3)cc21`, the Potency is 5.9 µM (active) in [1]; 10.5 µM (active) in [9]; 9.35 µM (active) in assay [4]; 18.7 µM (active) in assay [8]; 16.6 µM (active) in assay [6].

Regarding `Cn1c(=O)c(F)c(Nc2ccc(I)cc2F)c2c(=O)n(C[C@@H](O)CO)cnc21`, the Potency in assay [1] was 18.7 µM (active); in assay [7], 0.0118 µM (active). Besides, the Potency result in assay [3], in assay [5] and in [6] was “inactive” in each case.

In the case of `OC(CCN1CCCCC1)(c1ccccc1)C1CC2C=CC1C2` (stereo not drawn), the Potency result in assay [1], in assay [2], in assay [4] and in assay [5] was “inactive” each time.

As to `CC(C[N+](C)(C)C)OC(N)=O` (stereo not drawn), the Potency result in assay [1], in assay [2], in [3], in [4], in [5] and in assay [8] was “inactive” in each case. The Potency result in assay [6] was “inactive”.

`COCCNCCCn1c(C(=O)CF)c(-c2ccc(C)cc2)c2c(N)ncnc21`: the Potency result in [1], in [2], in [4] and in assay [5] was “inactive” in each case. In assay [6], the Potency is 2.64 µM (active).

For the compound `COc1ccc(CC2=NN3C([C@@H](CCc4ccccc4)[C@@H](C)O)=NC(C)C3C(=O)N2)cc1OC` (stereo partly drawn), the Potency entry in assay [1], in assay [7], in assay [4], in assay [5] and in assay [8] was “inactive” in each case.

Consider `Cc1cc2c(F)c(Oc3ncnn4cc(OC[C@@H](C)O)c(C)c34)ccc2[nH]1`, for which the Potency entry in assay [1] and in assay [5] was “inactive” each time. For the same compound, the figures for the Potency in assay [9], in assay [4] and in assay [8] were 2.09 µM (active), 18.7 µM (active) and 16.6 µM (active), respectively.

As for `Cc1cn[nH]c1`, the Potency was 0.296 µM (active) in assay [1]; 0.332 µM (active) in assay [7]; 1.18 µM (active) in assay [4]; 1.87 µM (active) in [5]; 0.332 µM (active) in assay [8]; 0.132 µM (active) in [6].

As to `C[C@@H]1CN(Cc2ccc(F)cc2)[C@@H](C)CN1C(=O)c1cc2c(C(=O)C(=O)N(C)C)cn(C)c2cc1Cl`, the Potency is 20.9 µM (active) in [1], 18.7 µM (active) in assay [2], 23.5 µM (active) in assay [9] and 10.5 µM (active) in assay [8]. For the same compound, the Potency result in assay [5] was “inactive”.

Consider `CC(C)NCC(O)COc1ccc(COCCOC(C)C)cc1` (stereo not drawn), for which the Potency entry in assay [1], in assay [2], in assay [4], in assay [5] and in assay [8] was “inactive” each time. The Potency in assay [9] is 7.43 µM (active).

`CCOC(=O)N1CCC(=C2c3ccc(Cl)cc3CCc3cccnc32)CC1`: the Potency entry in assay [1] is “inactive”. The Potency in [2] is 18.7 µM (active); in [4] it was 7.43 µM (active); in [8], 29.6 µM (active).

Regarding `O=C1CCC(N2C(=O)c3ccccc3C2=O)C(=O)N1` (stereo not drawn), the Potency entry in assay [1], in assay [4] and in assay [5] was “inactive” throughout. The Potency in [9] was 2.96 µM (active).
